Compounds with a hit are over-represented: about 9.2% of the library has one in this group of screens.
FLuc modulator: counter-screen for miR-21 project: firefly luciferase inhibitors or activators; purified FLuc, Km substrates, luminescence inhibition; Potency, µM (doses to about 57.5 µM), hits mostly inhibitors; 360,000 compounds, 6.9% hits; P08659; further: nearly all actives have a fitted effect of over 55% in size
Target sequence (P08659 whole entry, looked up): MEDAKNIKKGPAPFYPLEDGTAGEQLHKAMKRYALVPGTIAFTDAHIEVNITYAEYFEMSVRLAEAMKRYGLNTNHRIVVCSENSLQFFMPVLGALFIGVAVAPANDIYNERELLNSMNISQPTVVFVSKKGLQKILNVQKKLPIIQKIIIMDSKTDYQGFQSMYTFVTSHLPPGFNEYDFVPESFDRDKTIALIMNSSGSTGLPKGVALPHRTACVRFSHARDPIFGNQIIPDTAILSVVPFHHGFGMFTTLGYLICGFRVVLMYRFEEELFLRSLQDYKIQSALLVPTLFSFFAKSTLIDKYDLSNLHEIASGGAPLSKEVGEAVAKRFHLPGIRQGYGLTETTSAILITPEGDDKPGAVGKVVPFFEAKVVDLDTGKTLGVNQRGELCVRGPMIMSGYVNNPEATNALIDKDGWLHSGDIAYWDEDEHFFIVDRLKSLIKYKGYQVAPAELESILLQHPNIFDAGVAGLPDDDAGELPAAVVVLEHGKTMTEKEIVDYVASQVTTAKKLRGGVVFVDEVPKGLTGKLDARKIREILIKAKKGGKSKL
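Biochemical qHTS of compounds, final roughly 60 µM downward over six points, against 10 nM purified firefly luciferase using Km concentrations of substrates (10 uM D-luciferin, 10 uM ATP) in Tris acetate pH 7.5 buffer; luminescence output.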
ELG1 genotox: induces genotoxicity in HEK293T cells with luciferase-tagged ELG1; AID 504466; Potency, µM (top dose mostly 46 µM), actives largely listed as activators; HEK293T ELG1-luciferase reporter, luminescence, 16 h; 330,000 compounds, 1.3% hits; further: nearly all actives have a fitted effect of over 60% in size
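After overnight (16 hr) compound treatment at 37 °C, ELG1-luciferase HEK293T cells were lysed with ONE-Glo; luminescence quantified 30 min later at room temperature.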
Rab9 prom act: Rab9 promoter activation. Huh7 Rab9 promoter-luciferase reporter, luminescence, 24 h. Potency, µM (titrated, usually from 9.22 µM), actives largely listed as activators. 320,000 compounds, 2.8% hits. AID 485297; further: nearly all actives have a fitted effect of over 60% in size
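Cell-based reporter: Huh7 stable for Rab9 promoter-driven luciferase, plated in reduced-serum medium with 10% FBS at 1500 cells/well, compound-treated 24 h at 37 °C, luminescence read after 10 min reagent.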
SMN2 splice up: SMN2 splice variant enhancement; HEK293 SMN2-luciferase splicing reporter, luminescence, 30-36 h; Potency, µM (doses to about 46.1 µM), most hits filed as activators; 210,000 compounds, 2.8% hits; AID 1458; further: nearly all actives have a fitted effect of over 55% in size
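HEK293 cells carry an SMN2 minigene-luciferase reporter in which exon 7 inclusion puts luciferase in frame. Cells were seeded at 2000 cells/well, attached for 10-12 hours, then exposed to compounds for 30-36 hours at 37C before ONE-Glo luminescence.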
ELG1 repair inh: ELG1-dependent DNA repair inhibition; AID 504467; 330,000 compounds, 2.3% hits; Potency, µM (highest dose often 46.1 µM), most hits filed as inhibitors; HEK293T ELG1-luciferase reporter, luminescence, 16 h; DNA damage induced by 5-fluorouridine; further: nearly all actives have a fitted effect of over 55% in size
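5-Fluorouridine DNA damage + compound/DMSO, 2,000 cells/well, 16 h, 37 °C/5% CO2. ONE-Glo, 30 min RT, luminescence. Readout = decrease in reporter signal.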
NPC1 prom act: activators of NPC1 promoter; Huh7 NPC1 promoter luciferase reporter, 24 h; Potency, µM (highest dose often 9.22 µM), most hits filed as activators; 320,000 compounds, 2.4% hits; further: nearly all actives have a fitted effect of over 60% in size
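Huh7 reporter cells (NPC1 promoter driving luciferase) are dosed with compound for 24 h at 37 °C, 5% CO2; luciferase detection reagent is then added and luminescence measured after 10 min at ambient temperature.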
A number is an active result; [ ] = another dose, or the depositor's remark. The call rests on the fitted dose curve; in most records, active means well fitted curve in the direction sought with a large enough effect; inconclusive means small, poorly fitted or top-dose-only effect, or another doubt; inactive means no such curve, though single readings can be large; an effect the other way counts as inactive or inconclusive.

`Cn1cnc([N+](=O)[O-])c1Sc1ncnc2nc[nH]c12` gave FLuc modulator inactive, ELG1 genotox inactive, Rab9 prom act inactive, SMN2 splice up inactive, ELG1 repair inh 0.21µM and NPC1 prom act inactive.
Screening Cc1cccc(NC(=O)CSc2nnc3[nH]c(=O)cc(C)n23)c1C returned FLuc modulator inactive.
N/C(=N\OC(=O)C1CCCCC1)c1cccnc1 was read as FLuc modulator 19µM, ELG1 genotox inactive, Rab9 prom act inactive, SMN2 splice up inactive, ELG1 repair inh inactive and NPC1 prom act inactive.
Screening CC(/C=N/NC(=O)Cc1cc(=O)[nH][nH]1)=C\c1ccccc1 returned FLuc modulator 15.1µM, ELG1 genotox inactive, Rab9 prom act inactive, SMN2 splice up inactive, ELG1 repair inh inactive and NPC1 prom act inactive.
Screening N#Cc1c(NC(=O)c2ccc(-c3ccccc3[N+](=O)[O-])o2)sc2c1CCCC2 returned FLuc modulator 10.7µM, ELG1 genotox inactive, Rab9 prom act inactive, SMN2 splice up inactive, ELG1 repair inh inconclusive and NPC1 prom act inactive.
Screening O=C(CSc1ccc(-c2ccccc2)nn1)N1CCOCC1 returned FLuc modulator inactive, ELG1 genotox inconclusive, Rab9 prom act inactive, SMN2 splice up 6.3µM, ELG1 repair inh inconclusive and NPC1 prom act inactive.
Cc1ccc(C(=O)/C=C2\NCC(C)NC2=O)cc1 (centres undefined) was read as FLuc modulator 1.2µM, ELG1 genotox inconclusive, Rab9 prom act 0.32µM, SMN2 splice up inactive, ELG1 repair inh inconclusive and NPC1 prom act 0.32µM.
`Cc1oc(-c2ccc(C(=O)NCc3ccc(N(C)C)cc3)cc2)nc1COc1ccccc1` gave FLuc modulator inactive.
`O=C(C1CCN(c2nnc(-n3cccc3)s2)CC1)N1CCN(Cc2ccc3c(c2)OCO3)CC1` gave FLuc modulator inactive, ELG1 genotox inactive, Rab9 prom act inactive, SMN2 splice up inactive, ELG1 repair inh inconclusive and NPC1 prom act inactive.
For C/C=C(\C)C(=O)N1CC2(CC(c3cccc(NC(=O)COc4ccc(Cl)cc4)c3)=NO2)C[C@@H]1C(N)=O (some centres undefined) the results were FLuc modulator 15µM, ELG1 genotox inactive, Rab9 prom act inactive, ELG1 repair inh inactive and NPC1 prom act inactive.
`O=C(NCCC1=CCCCC1)C1CCN(C(=O)c2ccc(Br)cc2)CC1` gave FLuc modulator inactive, ELG1 genotox inactive, Rab9 prom act inactive, ELG1 repair inh inactive and NPC1 prom act inactive.
For O=C(Nc1ccc(N2CCN(C(=O)c3ccc(Cl)cc3)CC2)cc1)c1ccc(Br)o1 the results were FLuc modulator inactive, ELG1 genotox inactive, Rab9 prom act inactive, SMN2 splice up inactive, ELG1 repair inh 21µM and NPC1 prom act inactive.
`COc1ccc(C(=O)CSc2cc(C)nc(SCC(=O)c3ccc(C)cc3)n2)cc1` gave FLuc modulator inactive, ELG1 genotox inactive, Rab9 prom act inactive, SMN2 splice up inactive, ELG1 repair inh 5.2µM and NPC1 prom act inactive.
O=C(NNS(=O)(=O)c1ccc([N+](=O)[O-])cc1)C(=O)Nc1cccc(C(=O)O)c1 was read as FLuc modulator 17µM, ELG1 genotox inactive, Rab9 prom act inactive, ELG1 repair inh inactive and NPC1 prom act inactive.
For O=C(O)C1CCCN1C(=O)NC1CCCCC1 (centres undefined) the results were FLuc modulator inactive, ELG1 genotox inactive, Rab9 prom act inactive, ELG1 repair inh inactive and NPC1 prom act inactive.
CCn1cc(CN2N=C(C)CC2c2ccccc2)c(C)n1 (centres undefined) was read as FLuc modulator inactive, ELG1 genotox inactive, Rab9 prom act inactive, SMN2 splice up inactive, ELG1 repair inh inactive and NPC1 prom act inactive.
CCN(c1cccc(C)c1)S(=O)(=O)c1nnc(NC(=O)c2ccccc2Cl)s1 was read as FLuc modulator 13µM.
`C=CCN(C(=O)CSC1=NC(=O)CN1C(C)=O)c1nc(C)c(-c2ccccc2)s1` gave FLuc modulator 6.7µM, ELG1 genotox inactive, Rab9 prom act inactive, SMN2 splice up inconclusive, ELG1 repair inh inconclusive and NPC1 prom act inactive.
`COc1ccc(OC)c(N/C=C/C(=O)c2ccc(OC)c(OC)c2)c1` gave FLuc modulator 19µM, ELG1 genotox inconclusive, Rab9 prom act inactive, ELG1 repair inh inactive and NPC1 prom act inactive.
`N#Cc1c(N)nc2c(c1N)CC(COc1ccccc1)O2` (centres undefined) gave FLuc modulator 16.9µM, ELG1 genotox inconclusive, Rab9 prom act 4.47µM, ELG1 repair inh inconclusive and NPC1 prom act 2.82µM.
COCCN=c1scc(C)n1/N=C/C1CC2C=CC1C2 (centres undefined) was read as FLuc modulator inactive, ELG1 genotox inactive, Rab9 prom act inactive, SMN2 splice up inactive, ELG1 repair inh inactive and NPC1 prom act inactive.
`CCCCC1CCC(C(=O)N(CCOC)c2c(N)n(CCCC)c(=O)[nH]c2=O)CC1` (centres undefined) gave FLuc modulator inactive, ELG1 genotox inactive, Rab9 prom act inactive, ELG1 repair inh inactive and NPC1 prom act inactive.
O=c1cc(-c2ccccc2O)oc2cc(O)ccc12 was read as SMN2 splice up 25.1µM.
O=C(Nc1nc2ccccc2s1)c1cccc(N2C(=O)CCC2=O)c1 was read as FLuc modulator inactive, ELG1 genotox inactive, Rab9 prom act inactive, ELG1 repair inh inactive and NPC1 prom act inactive.
CS(=O)(=O)N1CCC(C(=O)NCc2ccc(F)cc2)CC1 was read as FLuc modulator inactive, ELG1 genotox inactive, Rab9 prom act inactive, SMN2 splice up inactive, ELG1 repair inh inactive and NPC1 prom act inactive.
`O=S1(=O)c2ccccc2N(Cc2cccc(Cl)c2)c2ccccc21` gave FLuc modulator inactive.
`O=C(NC1CC2CCCC(C1)N2Cc1ccccc1)c1ccc([N+](=O)[O-])cc1` (centres undefined) gave FLuc modulator inactive, ELG1 genotox inactive, Rab9 prom act inactive, ELG1 repair inh inactive and NPC1 prom act inactive.
`CC(C)c1ccc(NC(=O)C(=O)C2C(=O)Nc3ccccc32)cc1` (centres undefined) gave FLuc modulator inconclusive, ELG1 genotox inactive, Rab9 prom act inactive, SMN2 splice up inactive, ELG1 repair inh inconclusive and NPC1 prom act inactive.
`CC(C)Cn1c(N)c(C(=O)COC(=O)C2Cc3ccccc3CN2S(C)(=O)=O)c(=O)n(C)c1=O` (centres undefined) gave FLuc modulator inactive, ELG1 genotox inactive, Rab9 prom act inactive, ELG1 repair inh 9.2µM and NPC1 prom act inactive.
For O=C(N/N=C/c1ccc[nH]1)c1ccc(O)cc1 the results were FLuc modulator inconclusive, ELG1 genotox inactive, Rab9 prom act inactive, ELG1 repair inh inconclusive and NPC1 prom act inactive.

Screening results as filed in PubChem.
